Assay results reported in PubChem BioAssay (EPA / NIEHS).
The source made the active and inactive calls. Rule for the calls: active = hit-call score of the fitted dose curve at least 0.9, where 1 is the maximum; inactive = score below 0.9.

Target: Nuclear respiratory factor 1 (Homo sapiens) (UniProt Q16656)
Assay: ATG_NRF1_CIS: Attagene CIS-FACTORIAL HepG2 Assay for human Nuclear Respiratory Factor 1 (NRF1) Orphan Gene (AID 2282987)
Details: HepG2 NRF1 cis-element reporter, Attagene multiplex; actives raise or lower the signal
Protocol: ATG_CIS is a cell-based, multiplexed-readout assay that uses HepG2, a human liver cell line, with measurements taken at 24 hours after chemical dosing in a 24-well plate.ATG_NRF1_CIS is one of 52 assay component(s) measured or calculated from the ATG_CIS assay. It is designed to make measurements of mRNA induction, a form of inducible reporter, as detected with fluorescence intensity signals by Reverse transcription polymerase chain reaction (RT-PCR) and Capillary electrophoresis technology.Data from the assay component ATG_NRF1_CIS was analyzed into 1 assay endpoint. This assay endpoint, ATG_NRF1_CIS, was analyzed with bidirectional fitting relative to DMSO as the negative control and baseline of activity. Using a type of inducible reporter, measures of mRNA for gain or loss-of-signal activity can be used to understand the reporter gene at the transcription factor-level as they relate to the gene NRF1. Furthermore, this assay endpoint can be referred to as a primary readout, because this assay has produced multiple assay endpoints where this one serves a reporter gene function. To generalize the intended target to other relatable targets, this assay endpoint is annotated to the dna binding intended target family, where the subfamily is nuclear respiratory factors.
Human liver HepG2 cells are transiently transfected with multiple reporter transcription units (MRTUs) in 6-well plates using FuGene 6 reagent (Roche; 3 ml FuGene/1 mg DNA). The MRTU constructs are regulated by a cis-regulating element (promoter). […] A major difference between the CIS and TRANS system is that in CIS activities of endogenous TFs are measured, whereas the TRANS assay evaluates changes in activities of exogenous, chimeric NR-Gal4 proteins. […] At the end of 24 hour incubation, total RNA was isolated using TriZol reagent (Invitrogen). The isolated RNA is then reverse-transcribed using oligo(dT) primer and Mo-MLV reverse transcriptase (Invitrogen) with DNAse I (Ambion) treatment for 30 min. The one-tenth of the produced cDNA was amplified by PCR using Taq DNA polymerase (Invitrogen) and two reporter sequence-specific primers. The PCR products were fluorescently labeled by primer extension with 6-arboxyfluorescein (6-FAM) 5'-labeled reporter sequence-specific primer (2 min at 95 C, 20 s at 68 C and 10 min at 72 C) and these products were digested with 5U of HpaI (New England Biolabs) for 2h at 37 C. The fragments were purified using Qiaquick PCR columns (Qiagen), analyzed on an ABI 3130xL genetic analyzer (Applied Biosystems) with peak positions identified by using a set of X-rhodamine (ROX)-labeled MapMarker1000 molecular weight standards (BioVentures). The raw capillary electrophoresis data was processed using Attagraph software (Attagene).

Sequence of Nuclear respiratory factor 1 (Homo sapiens) (Q16656 whole entry, looked up): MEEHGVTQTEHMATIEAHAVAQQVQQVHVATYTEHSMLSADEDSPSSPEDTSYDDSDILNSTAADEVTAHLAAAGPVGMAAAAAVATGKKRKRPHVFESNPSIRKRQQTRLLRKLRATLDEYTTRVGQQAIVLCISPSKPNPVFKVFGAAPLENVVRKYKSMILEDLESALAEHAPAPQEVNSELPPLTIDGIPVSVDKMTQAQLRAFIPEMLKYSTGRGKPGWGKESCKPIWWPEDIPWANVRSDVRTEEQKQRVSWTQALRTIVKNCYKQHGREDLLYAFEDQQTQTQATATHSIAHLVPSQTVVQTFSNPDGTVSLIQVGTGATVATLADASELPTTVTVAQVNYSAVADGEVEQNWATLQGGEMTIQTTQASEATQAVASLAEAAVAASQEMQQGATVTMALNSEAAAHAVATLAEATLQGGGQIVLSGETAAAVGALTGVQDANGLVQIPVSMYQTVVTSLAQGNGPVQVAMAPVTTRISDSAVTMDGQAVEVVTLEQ

**Q.** `CCN(CC)c1ccc2c(-c3ccccc3C(=O)O)c3ccc(=[N+](CC)CC)cc-3oc2c1` was tested. Which outcome did it give?
**A.** The outcome was “inactive”.

**Q.** For `OCC(CO)(CO)COCC(CO)(CO)CO`, which outcome is on record?
**A.** Its outcome is “inactive”.

**Q.** Which outcome does the source give for `C=COCCOCCOCCOC=C` here?
**A.** The outcome was “inactive”.

**Q.** How did the outcome turn out when `C[C@]12CC[C@H]3[C@@H](CCC4=CC(=O)CC[C@@]43C)[C@@H]1CC[C@@H]2C(=O)CO` was run?
**A.** The outcome was “inactive”.

**Q.** Which outcome does the source give for `CCOc1ccccc1OCC` here?
**A.** The outcome was “inactive”.

**Q.** `CCOC(=S)SSC(=S)OCC` was tested. Which outcome did it give?
**A.** Its outcome is “inactive”.

**Q.** With `O=C1O[C@@H]2[C@@H](O)[C@H](O)O[C@@H]2[C@H]1O` as the molecule, how does the outcome read?
**A.** The outcome was “inactive”.

**Q.** `CCCc1c(OCCCOc2ccc(OCC(=O)O)cc2)ccc(C(C)=O)c1O` was tested. Which AC50 did it give?
**A.** Its AC50 is 100 µM (active).

**Q.** With `CC(C)(C)c1n[nH]c(=S)n(N)c1=O` as the molecule, how does the outcome read?
**A.** Its outcome is “inactive”.

**Q.** Which outcome does the source give for `CC(=O)OCc1ccc2c(c1)OCO2` here?
**A.** The outcome was “inactive”.

**Q.** How did the outcome turn out when `CC(O)C(C)O` (stereo not given) was run?
**A.** Its outcome is “inactive”.

**Q.** `CCCCCCCCCCCCCC(=O)O` was tested. Which outcome did it give?
**A.** The outcome was “inactive”.

**Q.** With `CNC(=O)Oc1ccc2c(c1)[C@]1(C)CCN(C)[C@@H]1N2C` as the molecule, how does the outcome read?
**A.** Its outcome is “inactive”.

**Q.** For `CCn1c2ccccc2c2cc(N)ccc21`, which outcome is on record?
**A.** The outcome was “inactive”.

**Q.** With `CCCCCCCCCCN` as the molecule, how does the outcome read?
**A.** Its outcome is “inactive”.

**Q.** `Cc1ccc2sc3cccc(C)c3c2c1` was tested. Which outcome did it give?
**A.** The outcome was “inactive”.

**Q.** How did the outcome turn out when `CC(C)(C)NC(N)=O` was run?
**A.** The outcome was “inactive”.

**Q.** For `CC1(C)[C@H](C(=O)OCc2cccc(Oc3ccccc3)c2)[C@@H]1C=C(Cl)Cl`, which outcome is on record?
**A.** The outcome was “inactive”.

**Q.** Which outcome does the source give for `S=C(S)NCCNC(=S)S` here?
**A.** Its outcome is “inactive”.

**Q.** How did the outcome turn out when `CC(C)=CCCC(C)=CCCC(C)=CCO` was run?
**A.** Its outcome is “inactive”.

**Q.** Which outcome does the source give for `O=C(O)c1snc(Cl)c1Cl` here?
**A.** The outcome was “inactive”.

**Q.** Which outcome does the source give for `CN(C)CCCN` here?
**A.** Its outcome is “inactive”.

**Q.** Which outcome does the source give for `CC(CCO)CCc1ccccc1` (stereo not given) here?
**A.** Its outcome is “inactive”.

**Q.** With `Cc1cccc(C)c1[N+](=O)[O-]` as the molecule, how does the outcome read?
**A.** The outcome was “inactive”.

**Q.** Which outcome does the source give for `O=C(Nc1ccccc1)c1cc([N+](=O)[O-])ccc1Cl` here?
**A.** Its outcome is “inactive”.

**Q.** Which outcome does the source give for `NC(=O)Nc1ccc(Cl)cc1` here?
**A.** The outcome was “inactive”.

**Q.** For `Cc1ccc(C=O)s1`, which outcome is on record?
**A.** The outcome was “inactive”.

**Q.** With `CC(C)c1cccc(O)c1` as the molecule, how does the outcome read?
**A.** The outcome was “inactive”.

**Q.** How did the outcome turn out when `O=C1CCCCCCCCCCOCCCCO1` was run?
**A.** The outcome was “inactive”.

**Q.** `OC[C@H]1O[C@H](O[C@]2(CCl)O[C@H](CCl)[C@@H](O)[C@@H]2O)[C@H](O)[C@@H](O)[C@H]1Cl` was tested. Which outcome did it give?
**A.** The outcome was “inactive”.

**Q.** `CC1CCC2CC1C2(C)C` (stereo not given) was tested. Which outcome did it give?
**A.** Its outcome is “inactive”.

**Q.** `c1ccc2c(c1)c1cccc3ccc4cccc2c4c31` was tested. Which outcome did it give?
**A.** Its outcome is “inactive”.

**Q.** `C=CC(=O)OCCn1c(=O)n(CCOC(=O)C=C)c(=O)n(CCOC(=O)C=C)c1=O` was tested. Which outcome did it give?
**A.** Its outcome is “inactive”.

**Q.** For `O=C(O)CN(CCN(CC(=O)O)CC(=O)O)CCN(CC(=O)O)CC(=O)O`, which outcome is on record?
**A.** Its outcome is “inactive”.

**Q.** With `CC(=O)C=CC1=C(C)CCCC1(C)C` as the molecule, how does the outcome read?
**A.** Its outcome is “inactive”.

**Q.** How did the outcome turn out when `CC(=O)/C=C/C1=C(C)CCCC1(C)C` was run?
**A.** Its outcome is “inactive”.

**Q.** `CC(C)=CCCC(C)CC=O` (stereo not given) was tested. Which outcome did it give?
**A.** The outcome was “inactive”.

**Q.** For `CC(C)Oc1ccccc1O`, which outcome is on record?
**A.** Its outcome is “inactive”.

**Q.** `CCCCCCOC(=O)CC` was tested. Which outcome did it give?
**A.** The outcome was “inactive”.

**Q.** With `CCCCCCCCCC=O` as the molecule, how does the outcome read?
**A.** Its outcome is “inactive”.
